# Screening data: PubChem, National Center for Advancing Translational Sciences (NCATS)
# Nrf2 inh: blocks Nrf2 signaling. Potency, µM (titrated, usually from 46 µM), usual class: inhibitors. A549 ARE-Fluc reporter, luciferase luminescence, 18-24 h. AID 504444. 360,000 compounds, 2.1% hits; further: nearly all actives have a fitted effect of over 60% in size
#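 Reporter: ARE-Fluc in A549. Exposure: 18-24 h, 37 °C, 5% CO2, 5% FBS OPTI-MEM. Readouts: fluorescent cytotoxicity (CellTiter-Fluor), then luminescent Nrf2 signal after BugLite.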
# A549 tox-1: kills or reduces viability of A549 cells in Nrf2 counter-screen; A549 ARE-Fluc cells, CellTiter-Fluor viability, 18-24 h; Potency, µM (titrated, usually from 46 µM), most hits filed as inhibitors; 390,000 compounds, 0.16% hits; AID 504648
#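 A549 ARE-Fluc cells in 5% FBS OPTI-MEM, 5000 cells/well, rested 2 h then exposed to compounds in concentration-response for 18-24 h at 37 °C. Viability by CellTiter-Fluor fluorescence (Ex 405/Em 525) after 30 min; luciferase luminescence (BugLite, 15 min, RT) read afterwards.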
# ELG1 repair inh: inhibitors of ELG1-dependent DNA repair in HEK293T cells; Potency, µM (doses to about 46.1 µM), actives largely listed as inhibitors; 330,000 compounds, 2.3% hits; HEK293T ELG1-luciferase reporter, luminescence, 16 h; DNA damage induced by 5-fluorouridine; AID 504467; further: nearly all actives have a fitted effect of over 55% in size
#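 Reporter activity after DNA damage by 5-fluorouridine is monitored. Compound-treated cells incubate 16 hr at 37 °C, then ONE-Glo is added for 30 min before luminescence reading.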
# Nrf2 activator: Nrf2 pathway activation; AREc32 ARE-luciferase reporter (MCF7-derived line), luminescence, 24 h; Potency, µM (highest dose often 46.1 µM), most hits filed as activators; 410,000 compounds, 0.31% hits; AID 624171; further: nearly all actives have a fitted effect of over 65% in size
#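 AREc32 cells carrying an ARE-driven firefly luciferase, 1000 cells/well in OPTI-MEM with 5% FBS, dosed after overnight attachment and incubated 24 hr at 37 deg C. Steady-Glo luminescence read after 30 min at RT.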
# FLuc counter 3: counter-screen for Nrf2 inhibitors: firefly luciferase enzyme inhibition; purified firefly luciferase, luminescence inhibition; 1,400 compounds, 4% hits; AID 720522; shares compounds with Nrf2 inh; Potency, µM (highest dose often 57.5 µM), usual class: inhibitors; further: nearly all actives have a fitted effect of over 65% in size
# Target sequence (P08659 whole entry, looked up): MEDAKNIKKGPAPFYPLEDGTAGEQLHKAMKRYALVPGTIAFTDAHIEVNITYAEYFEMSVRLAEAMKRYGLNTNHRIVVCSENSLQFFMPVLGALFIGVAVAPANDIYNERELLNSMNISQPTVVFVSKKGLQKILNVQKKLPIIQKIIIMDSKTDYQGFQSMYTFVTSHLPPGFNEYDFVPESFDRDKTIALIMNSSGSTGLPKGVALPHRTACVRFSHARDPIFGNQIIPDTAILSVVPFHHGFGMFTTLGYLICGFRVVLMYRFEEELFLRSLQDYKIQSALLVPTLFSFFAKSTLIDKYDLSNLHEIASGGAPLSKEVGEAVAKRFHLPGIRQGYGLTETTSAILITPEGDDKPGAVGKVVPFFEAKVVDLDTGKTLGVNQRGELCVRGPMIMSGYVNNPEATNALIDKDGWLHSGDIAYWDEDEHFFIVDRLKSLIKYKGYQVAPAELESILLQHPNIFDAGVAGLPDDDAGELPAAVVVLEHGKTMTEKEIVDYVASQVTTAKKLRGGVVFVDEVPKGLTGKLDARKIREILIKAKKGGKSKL
# A549 tox-2: counter-screen for Nrf2 inhibitors: cytotoxicity in A549 ARE cells | shares compounds with Nrf2 inh | Potency, µM (titrated, usually from 46.1 µM), actives largely listed as inhibitors | 1,400 compounds, 2% hits | AID 720523 | A549 ARE-Fluc cells, cytotoxicity counterscreen;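 further: cells exposed to compounds for 18 to 24 hours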
# ARE-Fluc inh: Nrf2 inhibition confirmed, A549 ARE-luciferase | shares compounds with Nrf2 inh | 1,400 compounds, 74% hits | Potency, µM (series often up to 46.1 µM), hits mostly inhibitors | A549 ARE-firefly luciferase reporter, luminescence; further: nearly all actives have a fitted effect of over 65% in size
# Numbers stand for hits; - = inactive; ? = inconclusive; . = not tested or not shown; [ ] = another dose, or the depositor's remark. Sampled rows, rich in hits. Any-hit rate of the full collection: about 3.7%. The call rests on the fitted dose curve; in most records, active means well fitted curve in the direction sought with a large enough effect; inconclusive means small, poorly fitted or top-dose-only effect, or another doubt; inactive means no such curve, though single readings can be large; an effect the other way counts as inactive or inconclusive.
SMILES,Nrf2 inh,A549 tox-1,ELG1 repair inh,Nrf2 activator,FLuc counter 3,A549 tox-2,ARE-Fluc inh
O=C(O)c1ccccc1SC1=NS(=O)(=O)c2ccccc21,-,-,.,.,.,.,.
Cc1cc(C)cc(OCC(=O)N2CCC(c3nc4ccccc4o3)CC2)c1,-,-,.,-,.,.,.
COc1ccc2c(c1)c([C@@H]1[C@H](C)[C@H]3CCCC[C@H]3CN1S(=O)(=O)c1ccc(C)cc1)cn2C,-,-,-,-,.,.,.
COc1ccc(Nc2ncc(C(=O)N3CCC(C(N)=O)CC3)c3ccccc23)cc1,-,-,-,-,.,.,.
O=[N+]([O-])c1ccc(S(=O)(=O)CC2CSc3nc4ccccc4n32)cc1 (configuration not stated),5.2µM,-,-,-,-,?,2.1µM
CCCc1nnc2n1N=C(c1ccc(C)cc1)CS2,-,-,-,-,.,.,.
Cc1cccc(OCC(=O)Nc2c(C)ccc3nsnc23)c1C,-,-,.,-,.,.,.
O=C(Cn1cnc2ccccc21)Nc1cccc(S(=O)(=O)N2CCCC2)c1,5.8µM,-,-,-,-,-,9.2µM
COc1ccc(CC(=O)Nc2cccc(S(=O)(=O)N3CCCC3)c2)cc1OC,4.6µM,-,?,-,-,-,7.3µM
Cn1nnnc1SCC(=O)C(C)(C)C,-,-,-,-,.,.,.
Cc1ccc(S(=O)(=O)N2C[C@@H]3CCCC[C@@H]3[C@@H](C)[C@H]2c2cn(Cc3ccccc3)c3ccccc23)cc1,1.84µM,-,?,-,-,-,2.91µM
CC(=O)[C@H]1CC[C@H]2[C@@H]3C[C@H](C)C4=CC(=O)CC[C@]4(C)[C@H]3[C@@H](O)C[C@]12C,0.058µM,-,-,-,-,-,0.15µM
Clc1ccc(-c2ccnc(-n3cccc3)n2)s1,-,-,?,?,.,.,.
CCN(CC)S(=O)(=O)c1ccc(C)c(NC(=S)N2CCN(Cc3ccc4c(c3)OCO4)CC2)c1,6.5µM,-,?,-,-,-,10µM
COc1cc(C#Cc2c(-c3cncn3C)n(C)c3ccc(-c4ccc5cc[nH]c5c4)cc23)cc(OC)c1,?,-,?,-,.,.,.
Cc1ccc(S(=O)(=O)N2C[C@@H]3CCCC[C@@H]3[C@@H](C)[C@H]2c2cn(Cc3ccccc3)c3ncccc23)cc1,5.17µM,-,?,-,-,-,5.17µM
Cc1ccc(S(=O)(=O)N(Cc2ccccc2)c2ccccc2C(=O)NCc2ccco2)cc1,5.2µM,?,?,-,-,-,-
N=c1ccn(Cc2c(Cl)cccc2Cl)cc1,5.2µM,-,12µM,-,-,-,4.1µM
Cc1ccc(C(=O)NCC(=O)OC(C(=O)Nc2cc(C(F)(F)F)ccc2Cl)c2ccccc2)cc1 (configuration not stated),?,-,.,.,.,.,.
O=C(CCC(=O)N1CCCCCC1)NCc1ccc(F)cc1,-,-,-,-,.,.,.
O=C(N/N=C(\Cc1ncc[nH]1)c1ccccc1)c1cccnc1,2.31µM,-,9.2µM,-,-,-,8.2µM
Cn1c(N2CCN(S(=O)(=O)c3ccc(F)cc3)CC2)nc2ccccc21,?,-,?,-,.,.,.
COc1cc(OC)c(OC)cc1CNC(=O)c1cccc(S(=O)(=O)N2CCc3ccccc3C2)c1,7.3µM,-,?,-,-,-,5.8µM
CC[C@]12c3[nH]c4cc(-c5ccco5)ccc4c3CCN1C(=O)[C@@H](CC(=O)NCc1ccco1)C[C@@H]2C(=O)N1CCN(C(=O)C2CC2)CC1,-,-,-,-,.,.,.
CCOC(=O)C1=C(C2=CCCCC2)c2ccc(OC)cc2N(S(=O)(=O)C(F)(F)F)C1C(=O)OCC (configuration not stated),-,-,-,?,.,.,.
SMILES,Nrf2 inh,A549 tox-1,ELG1 repair inh,Nrf2 activator,FLuc counter 3,A549 tox-2,ARE-Fluc inh
Cc1cc(C)nc(-n2nc(C)cc2NC(=O)CN2CCCC(C)C2)n1 (configuration not stated),?,-,-,-,.,.,.
O=C(N/N=C(\c1ccccc1)c1cccnc1)c1cccc(F)c1,7.31µM,?,?,?,-,?,1.84µM
Cc1cnc2ccc3ccccc3c2c1C,.,.,.,.,?,-,6.5µM
COc1ccc(C)cc1NC(=O)C1CCC(CNS(=O)(=O)c2ccc3c(c2)CCCC(=O)N3)CC1 (configuration not stated),7.3µM,?,.,-,-,-,7.3µM
CCOC(=O)c1sc2ccccc2c1OC(=O)c1ccccc1OC,4.6µM,-,?,-,-,-,?
CCC(C)C(=O)Nc1nc(C)c(-c2csc(Nc3cc(OC)ccc3OC)n2)s1 (configuration not stated),?,-,?,-,.,.,.
CCN(CC)C(=O)c1oc2ccc(S(=O)(=O)N3CC(C)CC(C)C3)cc2c1C (configuration not stated),8.2µM,-,?,-,-,-,8.2µM
COc1ccc([S+](=O)([O-])N2CCN([S+](=O)([O-])c3ccc4c(c3)OCCO4)CC2)c(OC)c1,-,-,.,.,.,.,.
CCOc1ccc(CNS(=O)(=O)c2cc(-c3cc(C)no3)ccc2C)cc1OC,-,-,.,-,.,.,.
CC(=O)C1(O)CCC2C3CC(C)C4=CC(=O)C=CC4(C)C3(F)C(O)CC21C (configuration not stated),0.0326µM,-,.,-,-,-,0.0651µM
CCSC(=S)c1c(C)[nH]n(-c2ccccc2)c1=O,?,?,?,-,.,.,.
CCOC(=O)N1CCN(S(=O)(=O)c2ccc(C(=O)NNc3nc4ccc(Cl)cc4s3)cc2)CC1,5.8µM,?,?,-,-,-,7.3µM
COc1cc2cc(C#N)c(SCC(=O)N3CCOCC3)nc2cc1OC,-,-,-,-,.,.,.
COc1ccc(C)cc1NC(=O)CSc1ccc(-c2ccccn2)nn1,3.7µM,-,-,-,?,-,18µM
COc1ccc(C(=O)Nc2ccccc2C(=O)N2CCCCCC2)cc1OC,-,-,-,-,.,.,.
O=C(O)CCSc1nnc(-c2ccc(Cl)cc2Cl)o1,0.058µM,-,.,-,3.01µM,-,0.184µM
CC[C@]12c3[nH]c4ccc(OC)cc4c3CCN1C(=O)C(CC(=O)NCC13CC4CC(CC(C4)C1)C3)C[C@@H]2C(=O)N1CCN(C(=O)c2ccco2)CC1 (some centres not stated),?,-,-,-,.,.,.
CC(C)C[C@H](N)c1cn([C@@H](CCCCN)C(=O)N2CCNCC2)nn1,1.03µM,?,-,-,-,-,?
CCn1c2ccccc2c2nnc(N3CCN(c4cccc(Cl)c4)CC3)nc21,?,-,.,-,.,.,.
O=C1COc2cc(S(=O)(=O)NCc3ccco3)c(Cl)cc2N1,.,-,.,-,.,.,.
COc1ccc(NC(=O)COC(=O)c2cc(OC)c(OC)cc2NC(=O)c2ccco2)cc1OC,5.8µM,.,23µM,-,-,-,-
O=C(Nc1ccc(Cl)c(C(F)(F)F)c1)c1nc2ccccc2nc1N1CCCCC1,.,-,.,-,.,.,.
CC(=O)c1ccc(S(=O)(=O)Nc2ccc(-n3c(C)nc4ccccc4c3=O)cc2)cc1,-,-,-,-,.,.,.
